In the library only some 2.1% were active in any assay of this set; here they are far more common.
Gli-Sufu block: Gli-Sufu pathway antagonism; AID 588413; Sufu-KO-LIGHT fibroblasts, Gli luciferase reporter luminescence; inhibition, % at 5 µM; 340,000 tested, 0.74% active;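 active means inhibition above about 55%, limit read from the data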;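 further: 0% = DMSO-treated cells and 100% = wells with medium but no cells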
NR2F2 inh: blocks human COUP-TFII nuclear receptor. P24468. HEK293T NGFI-A luciferase reporter, luminescence. inhibition, % at 8.6 µM. 370,000 tested, 0.7% active;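 active means inhibition above a per-plate cutoff, mean inhibition of test wells between control levels plus 3 SD, cut at about 38% in these data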;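 further: cells cotransfected with COUP-TFII expression vector driving the NGFI-A reporter; 0% = median of COUP-TF2 test wells and 100% = reporter-only cells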
Target sequence (P24468 whole entry, looked up): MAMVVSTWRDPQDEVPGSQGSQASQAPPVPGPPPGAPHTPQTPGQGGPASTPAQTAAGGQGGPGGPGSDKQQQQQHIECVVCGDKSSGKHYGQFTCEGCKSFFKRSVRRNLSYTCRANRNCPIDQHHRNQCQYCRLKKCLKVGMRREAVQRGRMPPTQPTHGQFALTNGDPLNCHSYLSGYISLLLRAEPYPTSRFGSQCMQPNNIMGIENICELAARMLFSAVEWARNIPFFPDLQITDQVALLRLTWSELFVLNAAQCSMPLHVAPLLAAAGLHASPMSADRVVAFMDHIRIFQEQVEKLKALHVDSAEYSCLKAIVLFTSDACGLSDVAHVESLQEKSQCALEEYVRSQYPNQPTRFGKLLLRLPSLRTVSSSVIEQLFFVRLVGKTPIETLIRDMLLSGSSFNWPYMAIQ
Env fusion inh: HIV envelope-mediated fusion inhibition | HeLa-JRFL Env/CEM21 cell fusion, luciferase | inhibition, % at 12.3 µM | 360,000 tested, 1.1% active;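 active means mean replicate inhibition score of at least 50 and every replicate individually at or above 50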;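 further: 0% = plate neutral controls and 100% = maraviroc near 300 nM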
aDG glyco act: alpha-DG glycosylation activation. AID 624168. Pro5-aDG cells, alpha-DG glycosylation AlphaScreen (IIH6); 0% Pro5, 100% B10-LARGE cell signal. 360,000 tested, 0.22% active. activation, % at 10 µM;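 active means activation of at least 8% versus controls, or a plate z-score of at least 8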;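 further: Pro5 are CHO cells carrying HIG-tagged alpha-DG that lacks glycosylation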
GalR3 antagonist: blocks the human galanin receptor 3 | O60755 | HEK293 GalR3-CNG cAMP membrane potential fluorescence; galR3 body fused to GalR1 C-terminus | inhibition, % at 3 µM | 360,000 tested, 0.44% active;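 active means inhibition above the screen-wide average plus 3 SD, cut at about 13% in these data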;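 further: forskolin and galanin both at EC90 stimulate the cells; cAMP rise reported by CNG channel membrane potential dye signal; 0% = forskolin plus galanin with DMSO and 100% = forskolin alone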
* hit, by the source's call; [ ] = remark or other dose.

Results for CCOC(=O)c1c(CSc2ccc(C)cc2)n(C)c2cc(Br)c(O)c(CN(C)C)c12 ?
Gli-Sufu block: 31; NR2F2 inh: 16; Env fusion inh: 87*; aDG glyco act: 1; GalR3 antagonist: -10

How did CCN1CCN(C(c2cccnc2)c2c(NC(=O)c3ccco3)sc(C)c2C)CC1 (stereo not given) do in these assays?
Gli-Sufu block: 1; NR2F2 inh: 6; aDG glyco act: 0; GalR3 antagonist: -4

Results for COc1ccccc1NC(=O)N(C)C[C@@H]1Oc2ncc(C#CCN(C)C)cc2C(=O)N([C@@H](C)CO)C[C@@H]1C ?
Env fusion inh: 9[16.7 µM]

Results for C[C@@H]1CN([C@H](C)CO)C(=O)c2cc(NC(=O)Nc3ccccc3)ccc2O[C@@H]1CN(C)S(=O)(=O)c1ccc(F)cc1 ?
Env fusion inh: -3[16.7 µM]

What do the screens show for `O=C(Nc1ccccc1N1CCN(C(=O)c2ccccc2)CC1)c1ccc(Br)o1`?
Gli-Sufu block: 26; NR2F2 inh: 4; Env fusion inh: 69*; aDG glyco act: 0; GalR3 antagonist: -5

What do the screens show for `COc1cccc(NC(=O)c2ccc(CN3CCN(c4ccccc4)CC3)cc2)c1`?
Gli-Sufu block: 3; NR2F2 inh: -4; Env fusion inh: 62*; aDG glyco act: 1; GalR3 antagonist: -7

How did CSc1ncc(Cl)c(C(=O)Nc2nnc(SC)s2)n1 do in these assays?
Gli-Sufu block: -2; NR2F2 inh: 15; aDG glyco act: 0; GalR3 antagonist: 0

Results for C[C@@H]1CN([C@@H](C)CO)C(=O)Cc2cc(NC(=O)Nc3ccc(C(F)(F)F)cc3)ccc2O[C@@H]1CN(C)C(=O)Nc1ccc2c(c1)OCO2 ?
Env fusion inh: -91[16.7 µM]

What do the screens show for `CN(C)c1nc(OCCNC(=O)COc2ccc(Cl)cc2Cl)nc(N2CCOCC2)n1`?
Gli-Sufu block: -4; NR2F2 inh: 2; Env fusion inh: 41*; aDG glyco act: 0; GalR3 antagonist: -1

How did C[C@H](CO)N1C[C@H](C)[C@H](CN(C)C(=O)N[C@H](C)c2ccccc2)OCc2ccccc2-c2c(n(C)c3ccccc23)C1=O do in these assays?
NR2F2 inh: -2; Env fusion inh: 75*; aDG glyco act: 0; GalR3 antagonist: -5

How did CN(C)S(=O)(=O)c1cccc(NC(=O)C(c2ccccc2)c2ccccc2)c1 do in these assays?
Gli-Sufu block: -14; NR2F2 inh: 0; Env fusion inh: 29; aDG glyco act: 0; GalR3 antagonist: -11

How did Cc1ccc(C(=O)Nc2ccncc2)cc1S(=O)(=O)N1CCOCC1 do in these assays?
Gli-Sufu block: 0; NR2F2 inh: 1; Env fusion inh: -11; aDG glyco act: 0; GalR3 antagonist: -2

How did O=C(Nc1ccc(O)c(-c2nc3ccccc3o2)c1)C1(c2ccc([N+](=O)[O-])cc2)CCCC1 do in these assays?
Gli-Sufu block: 4; NR2F2 inh: 15; Env fusion inh: 55*; aDG glyco act: 0; GalR3 antagonist: -1

Results for CC(=O)c1ccc(NC(=O)c2cc(CC(C)C)nc3ccccc23)cc1 ?
NR2F2 inh: 7; Env fusion inh: 58*; aDG glyco act: 0; GalR3 antagonist: -10

What do the screens show for `N#Cc1c(-c2ccc(Br)cc2)cc(-c2cccnc2)nc1N`?
Gli-Sufu block: 6; NR2F2 inh: -21; Env fusion inh: 16; aDG glyco act: 4; GalR3 antagonist: -1

What do the screens show for `C[C@@H]1CN([C@@H](C)CO)C(=O)Cc2cc(NC(=O)Nc3ccc(C(F)(F)F)cc3)ccc2O[C@H]1CN(C)Cc1ccc(C(F)(F)F)cc1`?
Env fusion inh: 56*[16.7 µM]

How did COC(=O)[C@@H](CC(C)C)N(Cc1ccccc1)S(=O)(=O)N(Cc1ccccc1)[C@@H](CC(C)C)C(=O)OC do in these assays?
Gli-Sufu block: 18; NR2F2 inh: -6; Env fusion inh: 85*; aDG glyco act: 0; GalR3 antagonist: -2

How did C=CCn1cc(/C=C/c2cc[n+](C)cc2)c2ccccc21 do in these assays?
Gli-Sufu block: 66*; NR2F2 inh: 49*; Env fusion inh: inconclusive; aDG glyco act: 0; GalR3 antagonist: -10

Results for CCC1=NN=C(c2ccc(F)cc2)C(c2c[nH]c3ccccc23)N1O (stereo not given) ?
Gli-Sufu block: 8; NR2F2 inh: 5; Env fusion inh: 103*; aDG glyco act: 0; GalR3 antagonist: -4

How did CC(=NNC(=S)N1CCC1)c1ccccn1 do in these assays?
Gli-Sufu block: 89*; NR2F2 inh: 6; Env fusion inh: -107; aDG glyco act: 0; GalR3 antagonist: -1

What do the screens show for `COc1ccc(NC(=O)N(C)C[C@@H]2OCCCC[C@H](C)Oc3ccc(NS(=O)(=O)c4cccs4)cc3C(=O)N([C@H](C)CO)C[C@H]2C)cc1`?
Env fusion inh: 11[16.7 µM]

How did C[C@H]1CN([C@@H](C)CO)C(=O)Cc2cc(NS(=O)(=O)c3cccs3)ccc2O[C@H]1CN(C)Cc1ccc2c(c1)OCO2 do in these assays?
Env fusion inh: -9[16.7 µM]

What do the screens show for `O=C(C[C@@H]1C[C@H]2c3cc(NC(=O)Nc4ccc(F)cc4)ccc3O[C@H]2[C@H](CO)O1)NCC1CC1`?
Env fusion inh: 95*[16.7 µM]

Results for COc1cc2c(c(OC)c1OC)[C@@]1(c3ccccc3)CCCC[C@H]1[C@@H]2NC(=O)C(F)(F)F ?
NR2F2 inh: 11; Env fusion inh: 87*; GalR3 antagonist: -9

Results for COc1ccccc1Oc1ccc(S(=O)(=O)NCc2ccccn2)cc1 ?
Gli-Sufu block: 7; NR2F2 inh: 19; Env fusion inh: 76*; aDG glyco act: 2; GalR3 antagonist: -4

Results for O=C(NC(=S)Nc1ccccc1N1CCN(C(=O)c2ccccc2)CC1)c1ccccc1F ?
Gli-Sufu block: 12; NR2F2 inh: 4; Env fusion inh: 58*; aDG glyco act: 0; GalR3 antagonist: -3

Results for COc1ccc(S(=O)(=O)Nc2ccccc2C(=O)Nc2nc(-c3ccc(F)cc3)cs2)cc1OC ?
Gli-Sufu block: 16; NR2F2 inh: -4; Env fusion inh: 66*; aDG glyco act: 1; GalR3 antagonist: -11

How did COc1ccc(-c2ncncc2-c2ccc(Cl)cc2)c(O)c1 do in these assays?
Gli-Sufu block: -10; NR2F2 inh: 16; Env fusion inh: 56*; aDG glyco act: 0; GalR3 antagonist: 2

What do the screens show for `CNC(=O)C[C@H]1CC[C@H]2[C@@H](COc3ccc(NC(=O)CC(F)(F)F)cc3C(=O)N2C)O1`?
Env fusion inh: -9[16.7 µM]

What do the screens show for `C[C@@H]1CCCCO[C@H](CN(C)C(=O)Nc2ccc3c(c2)OCO3)[C@@H](C)CN([C@@H](C)CO)C(=O)c2cc(NS(=O)(=O)c3cn(C)cn3)ccc2O1`?
Env fusion inh: -21[16.7 µM]

Results for CCOc1ccccc1CNc1nnnn1C ?
NR2F2 inh: -10; Env fusion inh: 13; aDG glyco act: 0; GalR3 antagonist: -10

How did COC(=O)C1=C(C)NC(C)=C(C(=O)OC)C1C(=O)OCC(=O)NC1CCCCC1C (stereo not given) do in these assays?
NR2F2 inh: -4; Env fusion inh: 68*; aDG glyco act: 0; GalR3 antagonist: -3
